Assay [1] is described as follows: compound effects on lung adenocarcinoma cell viability – A549, calcein-AM fluorescence, 48 h, basal, profiling panel (AID 1162). Further: test concentration not given here. Particulars: higher = more signal.
Assay [2] is described as follows: compound effects on differentiated 3T3-L1 adipocyte viability – cell-based, 3T3-L1 adipocytes, calcein-AM fluorescence, 48 h, basal, profiling panel (AID 1163). Further: test concentration not given here. The settings on record: 3T3-L1 adipocytes viability, higher = more signal.
Assay [3] can be described thus: compound effects on hepatocellular carcinoma cell viability – HepG2, calcein-AM fluorescence, 48 h, basal, profiling panel (AID 1164). Further: test concentration not given here. The settings on record: higher = more signal.
Assay [4] can be described thus: compound effects on multiple myeloma cell viability – MM1S, calcein-AM fluorescence, 48 h, basal, profiling panel (AID 1165).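 Further: viability of MM1S multiple myeloma cells under basal unstimulated conditions; test concentration not given here.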 Particulars: higher = more signal.
Assay [5] can be described thus: calcein-AM signal in unstimulated myeloma cells – cell-based, calcein-AM fluorescence, 48 h, PK04 Diversity Set, profiling panel (AID 1166).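 Further: cells grown under basal conditions without added stimulus; test concentration not given here.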 Particulars: RPMI8226 myeloma viability, higher = more signal.
Assay [6] is described as follows: JC-1 mitochondrial signal, unstimulated HepG2 cells – cell-based, JC-1 fluorescence, 24 h, 100 nL compound, profiling panel (AID 1167). Further: test concentration not given here. The settings on record: HepG2 mitochondrial potential, higher = more signal.
Assay [7] in a line: JC-1 mitochondrial signal, unstimulated adipocytes – cell-based, JC-1 fluorescence, 3T3-L1 adipocytes, 24 h, 100 nL compound, profiling panel (AID 1168). Further: test concentration not given here. Particulars: JC-1 mitochondrial fluorescence, higher = more signal, called active from +8 up or from −8 down.
Assay [8] can be described thus: JC-1 mitochondrial signal, unstimulated myeloma cells – cell-based, JC-1 fluorescence, RPMI8226, 24 h, 100 nL compound, profiling panel (AID 1169). Further: test concentration not given here. Particulars: JC-1 mitochondrial potential fluorescence, higher = more signal.
Assay [9] in a line: JC-1 mitochondrial signal, unstimulated MM1S myeloma – cell-based, JC-1 fluorescence, 24 h, 100 nL compound, profiling panel (AID 1170). Further: test concentration not given here. The settings on record: MM1S mitochondrial potential, higher = more signal.
Assay [10] in a line: resazurin metabolic signal in A549 cells – cell-based, resazurin fluorescence, 24 h, PK04 Diversity Set, profiling panel (AID 1171). Further: test concentration not given here. The settings on record: A549 viability, higher = more signal, called active from +8 up or from −8 down.
The nature of assay [11]: resazurin metabolic signal in HepG2 cells – cell-based, resazurin fluorescence, 24 h, PK04 Diversity Set, profiling panel (AID 1172). Further: test concentration not given here. Particulars: HepG2 viability, higher = more signal. (The colour change of resazurin is a common sign of viable cells or microbes.)
A short description of assay [12]: budding yeast growth changes without added modifier – OD600, strain BY4716, 24 h, basal condition, primary screen (AID 1173). Particulars: S. cerevisiae BY4716 growth, OD600, 24 h; higher = more signal, called active from +8 up or from −8 down.
Assay [13] is described as follows: viability profiling in MM1S myeloma cells – cell-based, resazurin fluorescence, basal, 24 h, PK04 Diversity Set, profiling panel (AID 1174). Further: test concentration not given here. Particulars: higher = more signal, called active from +8 up or from −8 down.
The target of assay [14] is Dihydroorotate dehydrogenase (quinone), mitochondrial (Plasmodium falciparum (isolate 3D7)) (UniProt Q08210). Description: inhibition of P. falciparum DHODH – biochemical, C-terminal His tag, absorbance 600 nm, primary screen (AID 1175).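 Further: recombinant parasite enzyme with a five histidine tag at its C terminus; test concentration not given here.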 Particulars: PfDHODH enzyme, DCIP absorbance 600 nm; higher = more signal, called active from +8 up or from −8 down.
Assay [15] can be described thus: inhibition of PAO1 biofilm formation – strain PAO1, LB-PBS medium, absorbance 600 nm, primary screen (AID 1176). Further: test concentration not given here. Particulars: P. aeruginosa PAO1 growth/biofilm, A600, 12 h; higher = more signal.
Assay [16] is described as follows: growth modulation of vineyard yeast isolate – strain RM11-1a, OD600, basal, 24 h, primary screen (AID 1177).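 Further: cultures grown under basal conditions with no added stressor; test concentration not given here.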 Particulars: S. cerevisiae RM11-1a growth, OD600, 24 h; higher = more signal, called active from +8 up or from −8 down.
The nature of assay [17]: growth of efflux-deficient E. coli DRC39 – strain DRC39, OD650, 24 h, E. coli filamentation inducers, primary screen (AID 1178).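 Further: growth measured as culture turbidity by optical density at 650 nm; test concentration not given here.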 Particulars: E. coli DRC39 acrAB, higher = more signal, called active from +8 up or from −8 down.
The nature of assay [18]: growth of efflux-deficient E. coli DRC39 – strain DRC39, OD650, 48 h, E. coli filamentation inducers, primary screen (AID 1179).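 Further: screen aims at cell division blockers that make cells filament.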 The settings on record: E. coli DRC39 delta-acrAB growth, higher = more signal, called active from +8 up or from −8 down.
The nature of assay [19]: viability profiling in RPMI8226 myeloma cells – cell-based, resazurin fluorescence, basal, 24 h, PK04 Diversity Set, profiling panel (AID 1180).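 Further: RPMI8826 multiple myeloma cell line at 5000 cells per well; test concentration not given here.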 Particulars: higher = more signal.
For assay [20], the target named is E3 ubiquitin-protein ligase XIAP (Homo sapiens) (UniProt P98170). In words: small molecules binding XIAP protein – biophysical, small-molecule microarray, fluorescence 635 nm, primary screen (AID 1181).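 Further: score merges 667 nm emission and signal to noise over triplicate slides.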 The settings on record: higher = more signal.

SMILES strings stand for the structures. Activity calls are given as the source filed them. Unless noted, how the calls were made is not given here.

E3 ubiquitin-protein ligase XIAP (Homo sapiens), sequence (P98170 whole entry, looked up): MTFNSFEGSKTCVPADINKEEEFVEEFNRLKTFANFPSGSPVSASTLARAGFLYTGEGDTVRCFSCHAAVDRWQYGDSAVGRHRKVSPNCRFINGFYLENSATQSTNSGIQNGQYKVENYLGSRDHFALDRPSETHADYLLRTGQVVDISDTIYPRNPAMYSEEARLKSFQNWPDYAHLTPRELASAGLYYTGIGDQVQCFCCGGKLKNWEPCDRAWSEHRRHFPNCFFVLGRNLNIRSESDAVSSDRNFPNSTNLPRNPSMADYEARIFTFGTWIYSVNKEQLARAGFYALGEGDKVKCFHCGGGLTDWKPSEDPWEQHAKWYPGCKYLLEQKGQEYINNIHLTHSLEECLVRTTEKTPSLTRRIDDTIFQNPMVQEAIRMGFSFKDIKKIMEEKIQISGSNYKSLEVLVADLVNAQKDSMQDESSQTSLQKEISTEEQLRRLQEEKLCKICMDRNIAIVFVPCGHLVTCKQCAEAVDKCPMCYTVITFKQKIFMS
Dihydroorotate dehydrogenase (quinone), mitochondrial (Plasmodium falciparum (isolate 3D7)), sequence (Q08210 whole entry, looked up): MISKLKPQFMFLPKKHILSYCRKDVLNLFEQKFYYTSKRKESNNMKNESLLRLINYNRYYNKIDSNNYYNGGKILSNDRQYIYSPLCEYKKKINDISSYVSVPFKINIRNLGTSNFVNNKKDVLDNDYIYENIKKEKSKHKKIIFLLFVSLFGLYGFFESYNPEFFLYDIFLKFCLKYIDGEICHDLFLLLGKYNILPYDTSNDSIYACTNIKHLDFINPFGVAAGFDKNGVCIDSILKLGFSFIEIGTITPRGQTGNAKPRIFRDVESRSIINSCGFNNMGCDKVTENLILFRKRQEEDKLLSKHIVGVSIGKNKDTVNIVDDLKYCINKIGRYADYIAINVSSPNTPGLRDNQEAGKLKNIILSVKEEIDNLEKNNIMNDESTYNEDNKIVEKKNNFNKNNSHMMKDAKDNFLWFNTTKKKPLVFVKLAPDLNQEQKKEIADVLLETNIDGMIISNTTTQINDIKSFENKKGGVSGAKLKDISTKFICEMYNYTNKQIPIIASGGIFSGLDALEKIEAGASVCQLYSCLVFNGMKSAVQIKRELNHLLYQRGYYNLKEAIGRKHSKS

As to `O=C1[C@]2(CO)C=C(Br)[C@@H](C[C@@H]2c2ccccc2)[C@@]12CO2`, the z-score was -0.425 in assay [1]; 0.364 in [2]; -0.421 in [3]; -2.22 in assay [4]; -2.68 in assay [5]; -1.66 in assay [6]. The z-score in assay [7] was -0.435 (inactive); in assay [8] it was 0.278; in assay [9] it was -1.14; in assay [10], 0.359 (inactive); in assay [11], 1.09; in [12] it was -4.57 (inactive). Moreover, the z-score was -0.0768 (inactive) in assay [13]; -0.884 (inactive) in [15]; 0.184 (inactive) in assay [16]; 0.613 (inactive) in assay [17]; 0.585 (inactive) in [18]; -0.333 in [19]. Further, the values for the composite z-score in assay [14] and in assay [20] were -0.172 (inactive) and -0.102, respectively.

As for `CC(C)CNC(=O)[C@@]1(c2ccc([N+](=O)[O-])cc2)CC(=O)N(CC23CC4CC(CC(C4)C2)C3)[C@@H]1c1ccc(CO)cc1I`, the z-score was -0.394 in [1]; 0.604 in [2]; -3.4 in assay [3]; -3.83 in assay [4]; -4.32 in assay [5]; 1.47 in [6]. Moreover, the z-score in assay [7] is -0.744 (inactive); in [8], -0.948; in [9] it was -0.674; in assay [10], -2.77 (inactive); in [11], -2.55; in [12] it was 0.431 (inactive). The z-score was -2.77 (inactive) in [13]; 1.9 (inactive) in [15]; 1.69 (inactive) in assay [16]; -0.507 (inactive) in assay [17]; -0.91 (inactive) in assay [18]; -3.94 in [19]. For the same compound, the values for the composite z-score in [14] and in assay [20] were 0.989 (inactive) and -0.144, respectively.

`O=C1OCCC=C[C@H]2OC34C=CCN(c5ccc6ccccc6c5)C(=O)[C@H]3N(CCCCCO)C(=O)[C@@H]4C12` (stereo not given in full): the z-score in assay [1] was 0.32; in assay [2] it was -0.691; in assay [3], 1.84; in [4] it was 1.35; in assay [5], 0.0492; in [6], 1.53. The z-score in assay [7] was -0.279 (inactive); in [8] it was -0.0802; in assay [9], -0.0576; in assay [10], 0.384 (inactive); in assay [11], 1.32; in assay [12], -0.805 (inactive). Besides, the z-score in [13] was 0.835 (inactive); in [15], 0.357 (inactive); in assay [16], -0.403 (inactive); in assay [17], 1.61 (inactive); in assay [18], 1.74 (inactive); in [19], 1.28. The composite z-score in [14] was -0.556 (inactive); in assay [20], -0.174.

On to `COC(=O)[C@]1(Cc2ccccc2N=[N+]=[N-])N=C(c2ccc(OCCCO)cc2)O[C@@H]1c1ccccc1N=[N+]=[N-]`, for which the z-score in [1] was -3.83; in assay [2], -0.504; in assay [3] it was -5.54; in assay [4] it was -3.59; in assay [5], -3.94; in assay [6], -2.39. Moreover, the z-score is -0.708 (inactive) in assay [7]; -1.2 in assay [8]; -2.8 in assay [9]; -2.87 (inactive) in [10]; -3.41 in assay [11]; -0.569 (inactive) in [12]. The z-score in [13] is -6.71 (inactive); in assay [15] it was 0.755 (inactive); in [16] it was -0.0599 (inactive); in assay [17], 0.2 (inactive); in assay [18], -0.54 (inactive); in assay [19], -7. Also, the values for the composite z-score in assay [14] and in [20] were 0.519 (inactive) and 0.165, respectively.

In the case of `CC(C)C(=C=CC[C@H](O)c1ccccc1OCCO)C[C@H](O)c1ccccn1`, the z-score in [1] is 0.82; in assay [2] it was -0.27; in assay [3], 1.33; in assay [4], 0.198; in assay [5], 0.0964; in assay [6] it was 0.714. Further, the z-score in assay [7] was 0.085 (inactive); in assay [8], -0.332; in [9], -1.3; in assay [10] it was -0.607 (inactive); in assay [11], 0.644; in assay [12] it was -0.669 (inactive). The z-score was 0.34 (inactive) in assay [13]; 0.4 (inactive) in assay [15]; 0.398 (inactive) in assay [16]; 0.762 (inactive) in [17]; 0.577 (inactive) in [18]; 0.285 in assay [19]. The composite z-score was -3.95 (inactive) in assay [14] and -0.226 in assay [20].

Consider `COc1cccc(C(=O)O[C@H]2CC[C@]3(C)C4=C(CCC3C2(C)C)[C@]2(C)CC[C@H]([C@H](C)CCCC(C)C)[C@@]2(C)CC4)c1` (stereo not given in full), for which the z-score in assay [1] is 0.583; in [2], 0.146; in [3], 0.689; in assay [4], -0.56; in assay [5] it was 0.241; in [6], 1.28. For the same compound, the z-score in [7] was 0.387 (inactive); in assay [8], -0.0502; in assay [9], -1.49; in assay [10] it was 0.479 (inactive); in assay [11] it was 0.514; in assay [12], -0.488 (inactive). For the same compound, the z-score in assay [13] was 0.697 (inactive); in [15], 0.671 (inactive); in assay [16] it was -1.62 (inactive); in assay [17] it was 0.621 (inactive); in assay [18], 1.18 (inactive); in assay [19], 0.815. Moreover, the results for the composite z-score in [14] and in assay [20] were -2.17 (inactive) and 0.132, respectively.

Consider `C=CC[C@]1(C(=O)N2CCOCC2)N=C(c2ccc(OCCCO)cc2)O[C@H]1c1ccccc1`, for which the z-score in assay [1] was -0.211; in assay [2] it was 0.117; in [3] it was -0.539; in assay [4] it was -1.11; in [5] it was -2.07; in assay [6], -0.0158. Also, the z-score in assay [7] is -0.0689 (inactive); in assay [8] it was -0.326; in assay [9], -0.577; in assay [10], 1.39 (inactive); in [11], 0.318; in assay [12], -1.4 (inactive). Further, the z-score in assay [13] is -0.0524 (inactive); in assay [15], 1.17 (inactive); in assay [16], -0.594 (inactive); in [17], 0.14 (inactive); in assay [18] it was 0.122 (inactive); in assay [19], 0.335. The composite z-score was 0.373 (inactive) in assay [14] and -0.031 in assay [20].

Turning to `COCCOC(=O)N1C(=O)[C@@]2(c3cc(C#CCCO)ccc31)[C@H](C(=O)NC[C@H](O)c1ccccc1)[C@H]1C(=O)O[C@H](c3ccccc3)[C@H](c3ccccc3)N1[C@@H]2c1ccc(O)cc1`, the z-score in [1] is 0.292; in [2], 0.0669; in assay [3], 0.289; in assay [4] it was 0.715; in assay [5] it was 0.568; in assay [6], 0.467. The z-score in assay [7] is -0.734 (inactive); in assay [8] it was 0.571; in assay [9], -0.446; in assay [10], 0.224 (inactive); in assay [11], 0.816; in assay [12], 0.562 (inactive). Besides, the z-score in assay [13] is 0.858 (inactive); in assay [15] it was 0.29 (inactive); in assay [16], 1.36 (inactive); in assay [17], 1.01 (inactive); in [18], 0.887 (inactive); in [19], 1.04. The results for the composite z-score in assay [14] and in assay [20] were 1.34 (inactive) and -0.0126, respectively.

With `Cc1ccc([C@H]2[C@H](C(=O)O)[C@H](Sc3ccccc3)[C@@H](C(C)C)N2S(=O)(=O)c2ccc(C)cc2)cc1`, the z-score in assay [1] was -0.74; in [2], -0.594; in [3] it was -0.447; in assay [4] it was -0.0237; in assay [5] it was -0.802; in [6] it was -1.63. The z-score was 0.327 (inactive) in assay [7]; -0.199 in assay [8]; -0.437 in assay [9]; -0.064 (inactive) in assay [10]; -1.15 in [11]; -0.138 (inactive) in assay [12]. Further, the z-score in assay [13] is -0.498 (inactive); in [15], 0.0362 (inactive); in assay [16], -0.528 (inactive); in assay [17], -1.44 (inactive); in [18], -0.292 (inactive); in assay [19], -1.39. Moreover, the figures for the composite z-score in [14] and in [20] were 0.184 (inactive) and 0.603, respectively.

These data come from PubChem BioAssay.
